# Laboratory results from the supplement of paper PMC13380429.
# What was measured:
# [1] = test system: Vero E6 infected with SARS-CoV-2; test: morphology score (similarity to uninfected cells); higher = more like uninfected cells; settings: 24 h
# [2] = test system: Vero E6 infected with SARS-CoV-2; test: SARS-CoV-2 infection rate relative to infected DMSO; higher = more infection, active = 60 or less; settings: 24 h
SMILES,morphology score [1],SARS-CoV-2 infection rate [2]
NCc1c[nH]c(=S)n1[C@H]1CCc2c(F)cc(F)cc2C1 [nepicastat] (10 µM),-0.046,104% (inactive)
CC(=O)OCC(=O)[C@@]1(O)CC[C@H]2[C@@H]3CCC4=CC(=O)CC[C@]4(C)[C@H]3[C@@H](O)C[C@@]21C [hydrocortisone-acetate] (10 µM),-0.00868,110% (inactive)
Cn1cc(C(=O)OCC2CCN(CCNS(C)(=O)=O)CC2)c2ccccc21 (10 µM),0.228,96% (inactive)
C[C@H]1O[C@@H](n2cc(F)c(=O)[nH]c2=O)[C@H](O)[C@@H]1O [doxifluridine] (10 µM),0.32,108% (inactive)
COc1ccccc1N1CCN(CCCCNC(=O)c2ccc3ccccc3c2)CC1 (10 µM),-0.00528,94.5% (inactive)
CC(C)C[C@H](NC(=O)[C@@H](O)[C@H](N)Cc1ccccc1)C(=O)O [ubenimex] (10 µM),0.237,96% (inactive)
O=P1(N(CCCl)CCCl)NCCCO1 (stereo not drawn) [cyclophosphamide] (10 µM),0.0658,97.5% (inactive)
CC(C)C(=O)Nc1ncc(-c2cc(C(F)F)nn2-c2c(Cl)cccc2Cl)s1 (10 µM),-0.133,108% (inactive)
Cc1c(C(=O)NC2CCCCC2)sc2nc3ccc(N)cc3n12 (10 µM),0.0842,105% (inactive)
COc1ccc(CNC(=O)Nc2ncc([N+](=O)[O-])s2)cc1 (10 µM),-0.141,106% (inactive)
Nc1ncnc2c1ncn2CCOCP(=O)(O)O [adefovir] (10 µM),-0.0616,110% (inactive)
CCN[C@H]1CN(CCCOC)S(=O)(=O)c2sc(S(N)(=O)=O)cc21 [brinzolamide] (10 µM),0.267,69% (inactive)
Cc1ccc2c(c1CCC(=O)O)CC[C@@H](NS(=O)(=O)c1ccc(Cl)cc1)C2 [terutroban] (10 µM),0.115,112% (inactive)
O=C(O)COc1ccc(OCCNC[C@H](O)COc2ccccc2)cc1 (10 µM),-0.002,104% (inactive)
CC(=O)O[C@H]1CC[C@@]2(C)C(=CC[C@@H]3[C@@H]2CC[C@]2(C)C(c4cccnc4)=CC[C@@H]32)C1 [abiraterone-acetate] (10 µM),-0.0503,112% (inactive)
COc1cc2c(Nc3ccc(Cl)c(Cl)c3F)ncnc2cc1OC[C@@H]1C[C@@H]2CN(C)C[C@@H]2C1 (10 µM),-0.291,120% (inactive)
O=C1NCN(c2ccccc2)C12CCN(CC1COc3ccccc3O1)CC2 (stereo not drawn) [spiroxatrine] (10 µM),-0.179,114% (inactive)
CC(C)NC[C@@H](O)COc1ccc(CC(N)=O)cc1 (racemic) [atenolol-(+/-)] (10 µM),0.0556,108% (inactive)
C=CCc1ccc(O)c(-c2ccc(O)c(CC=C)c2)c1 [honokiol] (10 µM),0.432,80.5% (inactive)
CCCCCC(C)N (stereo not drawn) [tuaminoheptane] (10 µM),-0.092,109% (inactive)
COc1cc(C=O)ccc1O [vanillin] (10 µM),0.0882,104% (inactive)
O=C(NCc1ccc(F)cc1)N1CCN2C(=O)OC(c3ccccc3)(c3ccccc3)[C@@H]2C1 (racemic) (10 µM),0.069,97% (inactive)
C=CCC1(CC(C)C)C(=O)NC(=O)NC1=O [butalbital] (10 µM),-0.0632,117% (inactive)
CCOC(=O)[C@@H](N)Cc1ccc(O)c(O)c1 [etilevodopa] (10 µM),-0.149,110% (inactive)
C[C@@H](O[C@H]1OCCN(Cc2n[nH]c(=O)[nH]2)[C@H]1c1ccc(F)cc1)c1cc(C(F)(F)F)cc(C(F)(F)F)c1 [aprepitant] (10 µM),0.0718,108% (inactive)
CC(=O)Oc1ccccc1C(=O)Nc1ncc([N+](=O)[O-])s1 [nitazoxanide] (10 µM),0.224,88% (inactive)
Cc1cncc(CN2CCC(=C3c4ccc(Cl)cc4CCc4cccnc43)CC2)c1 [rupatadine] (10 µM),-0.0273,108% (inactive)
CCOC(=O)[C@H](CCc1ccccc1)N[C@@H](C)C(=O)N1C(=O)N(C)C[C@H]1C(=O)O [imidapril] (10 µM),-0.0373,117% (inactive)
O=C1C(O)=C([C@H]2CC[C@H](c3ccc(Cl)cc3)CC2)C(=O)c2ccccc21 [atovaquone] (0.833333 µM),0.028,106% (inactive)
